Bioassay records (PubChem BioAssay)
Compounds with a hit are over-represented: about 3.4% of the library has one in this group of screens.
TEAD-YAP block – TEAD-YAP interaction inhibition. HEK-TIYL cells, TEAD-Gal4/YAP UAS-luciferase luminescence. inhibition, % at 9.12 µM. 640,000 compounds, 1.4% hits; in the data active = inhibition above about 32%
GPR151 activ – human GPR151 activation. 650,000 compounds, 1% hits. PathHunter beta-arrestin GPR151 cells, luminescence. activation, % at 11.2 µM; in the data active = activation above about 4.9%
FBW7 act – activators of human E3 ligase FBW7. Q969H0. AlphaScreen FBW7–phospho-cyclin E peptide binding, activator screen. normalized activity (activation), % at 26.1 µM. 650,000 compounds, 0.13% hits; in the data active = normalized activity above about 1.9%;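 note: purified mutant Fbw7 with reduced substrate affinity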
Target sequence (Q969H0 whole entry, looked up): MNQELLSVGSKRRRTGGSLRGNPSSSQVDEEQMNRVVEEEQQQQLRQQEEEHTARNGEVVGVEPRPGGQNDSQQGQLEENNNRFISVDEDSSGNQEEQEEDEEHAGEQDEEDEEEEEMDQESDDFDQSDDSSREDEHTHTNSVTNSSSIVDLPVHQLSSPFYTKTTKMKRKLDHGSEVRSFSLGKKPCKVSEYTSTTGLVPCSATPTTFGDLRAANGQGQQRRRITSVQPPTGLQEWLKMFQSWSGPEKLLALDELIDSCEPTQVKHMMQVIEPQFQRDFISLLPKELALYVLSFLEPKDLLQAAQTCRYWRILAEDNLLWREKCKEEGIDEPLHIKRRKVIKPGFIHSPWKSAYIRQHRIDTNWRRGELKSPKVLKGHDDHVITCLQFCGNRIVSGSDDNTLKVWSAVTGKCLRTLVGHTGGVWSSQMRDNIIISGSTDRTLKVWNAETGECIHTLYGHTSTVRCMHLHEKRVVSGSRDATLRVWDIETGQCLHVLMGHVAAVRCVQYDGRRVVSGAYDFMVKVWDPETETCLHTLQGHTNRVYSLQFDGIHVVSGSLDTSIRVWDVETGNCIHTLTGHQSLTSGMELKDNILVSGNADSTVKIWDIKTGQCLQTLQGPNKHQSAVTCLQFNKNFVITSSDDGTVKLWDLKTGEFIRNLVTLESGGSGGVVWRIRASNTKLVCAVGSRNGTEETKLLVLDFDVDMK
MITF inh – human MITF inhibition, primary screen. AlphaScreen MITF homodimerization, bead proximity signal. inhibition, % at 2.6 µM. 650,000 compounds, 0.91% hits; in the data active = inhibition above about 50%
Of the large screens only hits and unclear results are named; the others gave an inactive call.

Nc1ccc(Nc2nc(-c3ccc(O)c(O)c3)cs2)cc1	MITF inh 98
Cc1ccc(NC(=O)c2cccc3ccccc23)c(Br)c1	none
Cc1cc(=O)[nH]c(N/N=C/c2cc(Br)ccc2O)n1	MITF inh 64.8
O=C(Nc1ccc(Cl)cc1Cl)c1cc(F)ccc1[N+](=O)[O-]	TEAD-YAP block 76
CC(=O)Nc1ccc(NC(=O)c2ccnc(Nc3ccc(N4CCOCC4)cc3)c2)cc1	none
CCOC(=O)C1=C(CS(=O)(=O)c2ccccc2)NC(=O)NC1	none
CC(C)NCCOCCOc1ccc(C(C)C)cc1	none
CC1CCCC(NC(=O)C2N(Cc3ccc4c(c3)OCO4)C(=O)C3C(C(=O)Nc4ccc(F)c(Cl)c4)C4C=CC32O4)C1C (stereo unspecified)	none
Cc1ccc(S(=O)(=O)Nc2ccccc2C(=O)Nc2ccc(-c3nc4ccccc4o3)cc2)cc1	TEAD-YAP block 39
CCC(C)NC(=O)c1ccccc1NC(=O)CN(c1cccc(C)c1C)S(C)(=O)=O (stereo unspecified)	none
Cc1cccc(N(C)c2ccnc3c(-c4ccc(N)cc4)cnn23)c1	TEAD-YAP block 56
CNC(=O)CN(c1cccc(Cl)c1)S(=O)(=O)c1ccc(OC)cc1	TEAD-YAP block 45.1
COc1cc(C(=O)O)c(-n2c(C)ccc2C)cc1OC	MITF inh 72
CCc1cccc(N(Cc2nnc3n2CCCCC3)C(=O)Nc2cccc(OC)c2)c1	none
COCc1ccc(-c2ccc(OC3CCNCC3)cc2)cc1	TEAD-YAP block 38
COc1ccc(-n2nc(C(=O)NCC(=O)Nc3ccc(F)cc3)c3ccccc3c2=O)cc1OC	none
Cc1cc(NCCOc2ccccc2)nc(Nc2ccc(N3CCOCC3)cc2)n1	TEAD-YAP block 43
Cc1cc([N+](=O)[O-])nn1CC(=O)NCc1ccc(F)cc1C(F)(F)F	TEAD-YAP block 44
COc1ccc(-c2cc(C(=O)Nc3ccc(Oc4ccc(Br)cc4)cc3)c3ccccc3n2)cc1	none
Cc1ccc2c(c1)cc(CN(Cc1ccco1)C(=O)N(C)C)c1nnnn12	none
O=C1NC(=O)C(=Cc2cc(Br)c(I)o2)C(=O)N1	MITF inh 58.6
Cc1ccc(C)c(Nc2nc(NCCN(C)C)nc3nccnc23)c1	FBW7 act 2.1
O=C(NCC1CCCO1)c1ccc2c(=O)n(CC3CCCO3)c(SCC(=O)N3CCN(c4ccccc4)CC3)nc2c1 (stereo unspecified)	TEAD-YAP block 32
O=C1C2C(C(=O)N1/N=C/c1ccccc1)C1C=CC2C12CC2 (stereo unspecified)	none
Cc1ccc(-c2cc(/C=C3\C(=O)C=Cc4ccccc43)c(O)o2)cc1	none
C/C(=N\NC(N)=S)c1cc(Cl)sc1Cl	TEAD-YAP block 33
Cc1cc(C)c(C#N)c(SCC(=O)Nc2nccs2)n1	none
CN(Cc1ccccc1)C(=O)CSc1nc2cc(C(=O)NCC3CCCO3)ccc2c(=O)n1Cc1ccco1 (stereo unspecified)	TEAD-YAP block 38
Cc1ccc(Nc2nc(Cl)nc(N3CCOCC3)n2)cc1	none
COc1ccc(OC)c(NC(=O)COc2ccccc2C(C)(C)C)c1	none
Cc1ccc(S(=O)(=O)Nc2ccccc2C(=O)Nc2nc(-c3ccccc3)cs2)cc1	TEAD-YAP block 34
OCCN1CCN(C(c2ccccn2)c2ccc3cccnc3c2O)CC1 (stereo unspecified)	MITF inh 93
Cc1ccc2ccc[n+](CCCS(=O)(=O)O)c2c1	none
O=C(/C=C/c1ccco1)Nc1ccccn1	TEAD-YAP block 51
COc1ccc(CCNC(=O)c2ccc3nc(Nc4ccc5ncccc5c4)sc3c2)cc1	TEAD-YAP block 32
CCOC(=O)c1sc(N/N=C/c2cccc(Cl)c2)nc1C	none
COc1cc(OC)cc(-n2c(SCCN3CCCCC3)nnc2-c2cccnc2)c1	none
CCN(CC)c1cc(-c2ccccn2)nc(-c2ccccn2)n1	TEAD-YAP block 86, MITF inh 113
Cc1ccc2nc(-c3ccc(C)c(NC(=O)COc4cc(C)c(Cl)c(C)c4)c3)oc2c1	none
N#Cc1cccc(Cn2c(-c3nonc3N)nc3ccccc32)c1	TEAD-YAP block 48.1
O=C(/C=C/Nc1ccc(Br)cc1F)c1ccccc1	TEAD-YAP block 83.7
O=C(/C=C/Nc1cccc(Br)c1)c1cccs1	none
COc1ccc(CN2CCN(CCC(C)C)C(CCO)C2)c(Cl)c1OC (stereo unspecified)	none
OC1(c2ccccc2)CSC(=Nc2cccnc2)N1CCCn1ccnc1 (stereo unspecified)	TEAD-YAP block 43
Nc1c(C(=O)c2ccccc2)sc2nc3c(cc12)CCCC3	TEAD-YAP block 40
COc1ccc(CCNc2nc(Nc3cccc(N(C)C)c3)ncc2C)cc1	none
Cc1ccc(C(=O)/C(=C\c2cccs2)c2nc3ccccc3o2)cc1	TEAD-YAP block 72.7
CS(=O)(=O)Nc1cccc(-c2ccnc(Nc3ccc(-c4ncn[nH]4)cc3)n2)c1	TEAD-YAP block 71.5
Cc1ccc2c(c1)C=C/C(=C\c1cccc[n+]1C)N2C	TEAD-YAP block 83.8
Cc1cc(C)n(-c2cc(N/N=C/c3ccccc3O)ncn2)n1	TEAD-YAP block 59
COC(CNC(=O)c1cnn2c(C)c(Cc3c(C)cc(C)cc3C)c(C)nc12)OC	TEAD-YAP block 50
c1ccc(-n2cnc3c(NCc4nc5ccccc5[nH]4)nc(Nc4ccc(-n5ccnc5)cc4)nc32)cc1	TEAD-YAP block 56.9
CC(C)c1ccc2nc(SCC(=O)N3CCOCC3)c(C#N)cc2c1	TEAD-YAP block 36
CC(=O)Nc1cccc(-c2cnc(N3CCN(C(=O)c4ccco4)CC3)c3nccn23)c1	TEAD-YAP block 92, FBW7 act 3.2
O=C(Nc1cccc(C(=O)O)c1)/C(=C\c1ccc([N+](=O)[O-])cc1)NC(=O)c1ccco1	none
CN1CCN(C(=O)c2ccc(-c3nc(Nc4ccc(N5CCOCC5)cc4)c4ncn(Cc5ccc(C(F)(F)F)cc5)c4n3)cc2)CC1	none
CC(C)n1cnc2c(NCCO)nc(-c3ccc(C(N)=O)cc3)nc21	none
Cn1ccc(C(=O)NCC2Cc3cccc(-c4ccncc4)c3O2)n1 (stereo unspecified)	none
Cc1cccc(NS(=O)(=O)c2nnc(NC(=O)c3ccccc3F)s2)c1	none
CC(=O)c1ccc(NC(=O)CSc2ccc3nnc(-c4ccc(F)cc4)n3n2)cc1	none
CCCCCOc1ccccc1/C=C1/C(=O)ON=C1c1ccccc1	MITF inh 62
COc1cccc(/C=N\Nc2cc(C)c3ccccc3n2)c1OC	TEAD-YAP block 60
CCCNc1ccnc2c(-c3ccc(N)cc3)cnn12	TEAD-YAP block 76
CN(C(=O)c1cc(C(=O)N(C)C2CCCCC2)cc([N+](=O)[O-])c1)C1CCCCC1	none
O=C1/C(=C/c2cccnc2)CCCC/C1=C\c1cccnc1	none
COCCn1ccc2c(OCC(=O)Nc3ccc(C)cc3)cccc2c1=O	none
O=C(NCc1ccccc1)c1[nH]ncc1[N+](=O)[O-]	none
CCc1ccc(C(=O)N2CCN3C(=O)[C@@H](C)NC(=O)[C@H]3C2)cc1	none
O=C(Nc1ccccc1N1CCOCC1)c1ccccc1I	none
Cc1ccc(S(=O)(=O)N/N=C/c2cc([N+](=O)[O-])ccc2O)cc1[N+](=O)[O-]	none
O=C1NC(=S)NC(=O)C1=CN1CCCc2ccccc21	FBW7 act 2.5
CC(=O)[C@]1(O)Cc2c(O)c3c(c(O)c2[C@@H](O[C@H]2C[C@H](N)[C@H](O)[C@H](C)O2)C1)C(=O)c1ccccc1C3=O	none
N#CC(C#N)=NNc1ccccc1C(=O)O	none
